Assay results reported in PubChem BioAssay (NCI).
Compounds without any hit were thinned out: in the full panel of roughly 83,000, 20% have a hit.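 Percent growth is the endpoint: 0 to 100 indicates growth inhibition (40 means 60% inhibition), 0 means no net growth, and negative values indicate cell death.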 The source made the active and inactive calls.

System: RPMI-8226 leukemia
Test: NCI-60 one-dose screen, 48 h (100 = growth as untreated, 0 = no growth, -100 = all killed)
Settings: 10 µM unless noted
Experimental: Growth inhibition of the RPMI-8226 human tumor cell line is measured as a screen for anti-cancer activity. Cells are grown in 96 well plates and exposed to the test compound for 48 hours. Compounds are tested at a single concentration, which is 10^-5 M for most compounds. The reported endpoint is percent growth (GI% or GIPRCNT), where numbers from 0 - 100% represent growth inhibition, and numbers from -100% - 0 represent cell death. For example, a value of 40 represents 60% growth inhibition. A value of 0 means no net growth occurred over the course of the experiment. A value of -40 indicates 40% of cells at the beginning of the experiment died by the end of the experiment. A value of -100 means all cells are dead at the end of the experiment.
NCI-60 Human Tumor Cell Lines Screen was performed using the standard one-dose NCI protocol, which is described in more detail at https://dtp.cancer.gov/discovery_development/nci-60/default.htm.
Compounds with GIPRCNT values below 10 were considered active. Activity score was based on GIPRCNT using the following formula: […]
Score is 0 for GIPRCNT values of 100 or above, 50 for GIPRCNT values of 0, and 100 for GIPRCNT values of -100.

| SMILES | growth |
| --- | --- |
| COc1cccc(-c2[nH]c(=S)ncc2C(=O)c2ccccc2)c1 | 113% (inactive) |
| COc1cc2c(c(OC)c1)C1c3cc(OC)ccc3NC(=O)N1CC2 (stereo not given) | 81.9% (inactive) |
| CC(C)=CCC[C@](C)(O)[C@H]1CC[C@]2(C)[C@@H]1CC[C@@H]1[C@@]3(C)CC/C(=N/O)C(C)(C)[C@@H]3CC[C@]12C | -2.67% [100 µM] (active) |
| O=C1/C(=C\c2cn(CC(O)CN3CCCCC3)c3ccccc23)c2ccccc2N1c1c(Cl)cccc1Cl (stereo not given) | -25.7% (active) |
| CCOC(=O)c1c[nH]n2c(=S)ncnc12 | 107% (inactive) |
| COc1ccc2c(c1)c(-c1noc(-c3cn(C)c4ncc(F)cc34)n1)cn2C | 92.1% (inactive) |
| C1=C[C@H]2O[C@@H]1c1ccc3[nH]ccc3c12 | 93.8% (inactive) |
| C[C@H]1[C@H](C)CC[C@]2(COC(=O)CCC(=O)O)CC[C@]3(C)C(=CC[C@@H]4[C@@]5(C)CCCNC(C)(C)[C@@H]5CC[C@]43C)[C@H]12 | 59.7% [100 µM] (inactive) |
| CN(C)CCOc1ccc(/C(=C(/CCCl)c2ccccc2)c2ccccc2)cc1 | -11.4% (active) |
| CC(C)c1ccc(C(=O)Nc2sc3c(c2C#N)CCC(=O)C3)cc1 | -35.2% (active) |
| CC(C)C1=NOC(=O)C1=Cc1cn(-c2ccccc2)nc1-c1ccccc1 | -16.2% (active) |
| O=C(O)c1cn(C2CC2)c2cc(N3CCN(Cc4c(O)ccc5ccccc45)CC3)c(F)cc2c1=O | 73.5% (inactive) |
| O=c1[nH]cnc2c1ccn2C1OC(CO)C(O)C1O (stereo not given) | 58% (inactive) |
| CCCCCCCCCN(CCCCCCCCC)C(C)C(=O)c1ccc2cc(Br)c3ccccc3c2c1 (stereo not given) | 68.7% (inactive) |
| Cc1ccc2c(c1)C(C)Cc1c(Cl)ncnc1N2C (stereo not given) | 28.2% (inactive) |
| CCCCCCCCCCCCCC[n+]1cccc(C(N)=O)c1 | -51.2% (active) |
| O=S(=O)(c1ccc(N/N=C\c2ccccc2Cl)cc1)c1ccc(N/N=C/c2ccccc2Cl)cc1 | -16.1% (active) |
| Cc1ccccc1-n1nnc(C(=O)Nc2nc3ccc(F)cc3s2)c1C | 45% (inactive) |
| CC1(C)NCCC[C@]2(C)[C@H]3C=CC4=C5C[C@](C)(CO)CC[C@]5(C)CC[C@@]4(C)[C@]3(C)CC[C@@H]12 | -43.8% [100 µM] (active) |
| COc1cc2c(cc1OCCCN1CCN(CCCOc3cc4c(cc3OC)C(=O)N3C[C@H](F)C[C@H]3C=N4)CC1)N=C[C@@H]1C[C@@H](F)CN1C2=O | -3.68% (active) |

| SMILES | growth |
| --- | --- |
| CC1(C)C(=O)/C(=C\c2cccnc2)C[C@]2(C)[C@H]3CC[C@@H]4[C@H]5[C@H](C(=O)/C=C/c6cccnc6)CC[C@]5(C(=O)O)CC[C@@]4(C)[C@]3(C)CC[C@@H]12 | -27% [100 µM] (active) |
| CCN(CC)c1ccc2cc(C(Nc3ccc(Br)c(C(F)(F)F)c3)c3nnnn3C(C)(C)C)c(=O)oc2c1 (stereo not given) | 87.1% (inactive) |
| C=C(C)[C@@H]1CC[C@]2(C)[C@H](CC=C3[C@@H]4[C@@H](C)[C@H](C)CC[C@]4(C(N)=O)CC[C@]32C)[C@@]1(C)CCC#N | -21.1% [100 µM] (active) |
| COc1cc2c(cc1OCCCCCOc1ccc(-n3c(C)nc4ccccc4c3=O)cc1)N=C[C@@H]1CCCN1C2=O | -35% (active) |
| Cc1ccc(S(=O)(=O)Nc2ccccc2)cc1N | 123% (inactive) |
| CC1(C)[C@@H](NOCCCN)CC[C@]2(C)[C@H]3C(=O)C=C4[C@@H]5C[C@](C)(C(=O)O)CC[C@]5(C)CC[C@@]4(C)[C@]3(C)CC[C@@H]12 | -5.46% [100 µM] (active) |
| C[C@@H]1C[C@H]2C(=O)O[C@@H](C)[C@H](NC(=O)[C@H](Cc3cc(F)cc(F)c3)NC(=O)Nc3ccc(C4CC4)cc3F)C(=O)N3CCC[C@H]3C(=O)N3CCCC[C@H]3C(=O)N[C@@H](C)C(=O)N2C1 | 14% (inactive) |
| CCOC(=O)C(C(C)=O)c1nc2sc3cc(Cl)c(Cl)cc3n2c(=O)c1C#N (stereo not given) | 98.6% (inactive) |
| O=C1C(Cl)=C(Nc2ccc3cn[nH]c3c2)C(=O)c2ccccc21 | -54.7% (active) |
| CCNC(=O)N1CCc2c(Cl)c3c(c(OC)c2[C@@H]1[C@H]1OCc2c1ccc(OC)c2OC)OCCO3 | 17.3% (inactive) |
| O=C(O)CSCc1nnc2n(Cc3ccccc3)c(=O)c3c4c(sc3n12)CCCC4 | 76.9% (inactive) |
| CCOc1ccccc1/C=N\Nc1ccc(S(=O)(=O)c2ccc(N/N=C/c3ccccc3OCC)cc2)cc1 | 81.3% (inactive) |
| COc1cc(Cl)cc(-c2nn(C(=O)NS(=O)(=O)c3ccccc3)cc2-c2ccncc2)c1 | 91.7% (inactive) |
| CC(C)(C)c1cc(C(=O)Nc2cc3ccccc3cc2C(=O)NCCN)cc(C(C)(C)C)c1 | -47.8% (active) |
| COc1cc2c(c(OC)c1OC)-c1cc(I)c(O)cc1[C@@H](NC(C)=O)CC2 | 12.9% (inactive) |
| Nn1c(Nc2ccc(S(=O)(=O)Nc3ncccn3)cc2)nnc(/C=C/c2c(O)ccc3ccccc23)c1=O | 72.4% (inactive) |
| Brc1ccc(-c2nnc3c4[nH]ccc4ncn23)cc1 | 84.4% (inactive) |
| O=C(NNc1ccc(-c2ccccc2)nn1)c1ccc(F)cc1 | 99.7% (inactive) |
| CCOC(=O)c1ccc2nc(-c3c(C)nn(-c4ccccc4)c3N3CCOCC3)[nH]c2c1 | 84.4% (inactive) |
| O=C(N[C@@H]1CCCc2ccccc21)[C@H](CCC(=O)N1CCN(C2CCCCC2)CC1)N1C(=O)[C@@H](N2C(=O)OC[C@@H]2c2ccccc2)[C@H]1/C=C/c1ccccc1 | -13.9% (active) |
